Screen size: about 2,100 compounds; about 940 (45%) were called active. Roughly 48% stayed inconclusive and do not appear here. Calls follow the shape of the dose curve; as a rule, active = well fitted inhibition curve with a large enough effect; inconclusive = small, poorly fitted or top-dose-only effect; inactive = no such curve, though single readings can be large or run the other way. So high a share suggests a set chosen from earlier hits. Some of the results follow.

Data on 46 compounds can be found in PubChem BioAssay AID1745848 (National Center for Advancing Translational Sciences (NCATS), 2022).
Potency is read from the fitted curve at half-maximal effect.

This assay can be described thus: Confirmatory qHTS for Inhibitors of ATXN expression. Also: nearly all actives have a fitted effect of over 65% in size.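 As to activity change, negative = inhibition: 0% = DMSO vehicle wells and -100% = medium-only wells without cells.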 The settings on record: ATXN2-luciferase reporter cells, luminescence, 24 h; series mostly up to 11.5 µM; activity change, negative = inhibition: at the top concentration. The text has this: PI: Daniel Scoles Ph.D. University of Utah School of Medicine, Salt Lake City, Utah MLPCN Grant: NS073009 Spinocerebellar ataxia type 2 (SCA2) is a multisystem neurodegenerative disease caused by a dominantly acting mutation leading to expansion of a polyQ domain in the ataxin-2 protein (ATXN2). SCA2 patients develop progressive ataxia and later lose function in other neuronal systems. Prominent parkinsonian signs develop in some patients. Like many neurodegenerative disorders, no symptomatic or disease-modifying treatments are known. The primary objective of the proposed research is to identify compounds inhibiting ATXN2 expression and to test them for efficacy in SCA2 mouse models. We have developed a cell-based assay paired with an in vivo mouse model using identical luciferase expression constructs. This approach takes advantage of an ATXN2-luciferase transgene, with the luciferase gene flanked by the upstream and downstream portions of the ATXN2 gene. Here we describe a 5-7 dose quantitative high thoroughput screen (qHTS) for compounds lowering ATXN2 expression. We screened the NIH Molecular Libraries Small Molecule Repository (MLSMR) and NCGC's mechanistically annotated (MIPE) and drug repurposing (NPC) collections of compounds for lowering expression of an ATXN2-luciferase reporter in HEK-293 cells. The assay is a multiplexed cell viability assay to ensure target reduction in the absence of cytotoxicity. Secondary qHTS assays included a CMV-luciferase reporter expressed in HEK-293 cells as well as a biochemical assay using recombinant luciferase to detect inhibitors of the reporter enzyme. Compounds that inhibit ATXN2 expression but is not cytotoxic were selected for confirmatory and secondary screens.
PROTOCOL TABLE (as described by Inglese J, Shamu CE and Guy RK. 2007) SEQUENCE No. (e.g., 1, 2, 3, etc.); PARAMETER (e.g., Cells, Incubation, Reagent, etc.); VALUE; DESCRIPTION. 1; Cells; 4 uL; white, solid bottom, 1536-well Greiner assay plate. 2; Incubation; 2 hr; 37 degree C in 5% humidified CO2. 3; Compounds; 23 nL; Kalypsis pintool (Wako USA) equipped with a 1536-well pin head. 4; Incubation; 24 hr; 37 degree C in 5% humidified CO2. 5; Reagent; 1 uL; Gly-Phe-7-Amino-4-trifluoromethylcoumarin. 6; Incubation; 30 min; 37 degree C in 5% humidified CO2. 7; Detection; Fluorescence; ViewLux plate reader (PerkinElmer). 8; Reagent; 3 uL; SteadyGlo luciferase solution (Promega). 9; Incubation; 5 min; room temperature. 10; Detection; Luminescence; ViewLux plate reader (PerkinElmer). NOTES (numbers refer to Sequence numbers above) 1. […] expressing ATXN2-luciferase reporter were suspended in phenol-red free DMEM and dispensed in assay plates using a Multidrop Combi dispenser (Thermo Fisher Scientific). Wells containing medium only were plated on each plate, and values were used to normalize (100% inhibition) in the luciferase and CellTiter-Fluor assays. 2. Assay plates were incubated. Evaporation was prevented by covering assay plates with metal lids containing holes to allow gas diffusion. 3. Compounds were added in a dose response manner with the final concentrations of 57, 11.4, 2.28, 0.46, 0.091, 0.018, 0.0037 uM. Vehicle-only plates, with DMSO being pin-transferred to columns 5-48, were inserted uniformly at the beginning and the end of each library to monitor and record any shifts in assay performance. 5. 125 uM Gly-Phe-7-Amino-4-trifluoromethylcoumarin (MP Biomedicals) working concentration was used at a final concentration of 25 uM. 7. To assess cell viability; the assay plates were read using the ViewLux high-throughput CCD imager (PerkinElmer), wherein single end-point fluorescence measurement was acquired (excitation 405/10; emission 540/25 nm). 8. Detection reagent SteadyGlo Luciferase (Promega) was added to the assay plate. 10. Luminescence is then measured on the ViewLux imager equipped with a clear emission filter using a 2 sec exposure. […]
`COc1cccc(CN(C)C(=O)CNC(=O)c2ccc(-c3ccccc3)cc2)c1OC`: the Potency was 14.1 µM (active).

Take `O=C(Nc1ccccc1C(=O)Nc1nnc(C(F)(F)F)s1)c1ccccc1Cl`: the Potency is 3.55 µM (active).

As for `CC(C)Nc1nc(-c2ccccn2)nc(-c2ccccc2)c1C#N`, the “activity change, negative = inhibition” value is -21.5% [at 57.5 µM] (inactive).

With `CC(=O)N1CCN(c2ccc(Oc3ccc([N+](=O)[O-])c(C(F)(F)F)c3)cc2)CC1`, the Potency was 11.2 µM (active).

Take `CC(=O)Nc1cccc(-c2ccnc3c2CC(C)(C(=O)Nc2ccc(Cl)cc2)O3)c1` (stereo unspecified): the Potency is 10 µM (active).

For `COc1ccc2c(-c3ccc(S(N)(=O)=O)cc3)c(-c3ccc(S(C)(=O)=O)cc3)sc2c1`, the Potency is 28.2 µM (active).

For the compound `COc1cc(-c2cnc3c(NC=O)cc(-c4cccc(C(F)(F)F)c4)cn23)cc(OC)c1OC`, the Potency was 12.6 µM (active).

Consider `O=C(Nc1nnc(C2CC2)o1)c1ccc(S(=O)(=O)N2CCCc3ccccc32)cc1`, for which the Potency is 7.08 µM (active).

For `COc1ccc(/C(C)=N/NC(=O)c2cccc(S(=O)(=O)N3CCCC3)c2)c(O)c1`, the Potency was 3.55 µM (active).

For the compound `Oc1ccc(C2CNCc3sccc32)cc1O` (stereo unspecified), the “activity change, negative = inhibition” value was -15.3% [at 57.5 µM] (inactive).

`CCCC(=O)NC(c1ccc(OC)cc1)c1ccc2cccnc2c1O` (stereo unspecified): the Potency is 2.24 µM (active).

In the case of `Cc1cccc(NC(=O)c2cc(-c3ccccn3)nc3ccccc23)c1C`, the Potency is 17.8 µM (active).

In the case of `Cc1[nH]c2ccccc2c1SCc1nnc(SCc2ccc(Cl)cc2)n1C`, the Potency is 31.6 µM (active).

For `CN(C)CCNC(=O)c1cccc2[nH]c(-c3ccncc3)nc12`, the Potency is 2.82 µM (active).

Regarding `Cc1cc(C)cc(NC(=O)/C(C#N)=C/c2cn(CC(=O)NCc3ccco3)c3ccccc23)c1`, the Potency is 1.78 µM (active).

In the case of `COc1ccc(Cc2nnc(N/N=C/c3ccccc3O)[nH]c2=O)cc1OC`, the Potency was 1.58 µM (active).

As to `CCCCOc1ccc(NC2=NC3(CCCC3)N=C(N)N2)cc1`, the “activity change, negative = inhibition” value was -18% [at 57.5 µM] (inactive).

For the compound `COc1cccc(CN(C)C(=O)c2ccc(OCC(=O)Nc3cccc(C(F)(F)F)c3)c(OC)c2)c1`, the Potency is 15.8 µM (active).

Take `O=C(CCc1ccccc1)N/N=C/c1cc(Br)ccc1O`: the Potency was 1.12 µM (active).

For `COc1ccc(C)cc1Nc1nc(N)c2cc(OC)c(OC)cc2n1`, the Potency is 2.82 µM (active).

For the compound `Cn1c(=O)c2c(nc(SCCN3CCOCC3)n2Cc2cccc3ccccc23)n(C)c1=O`, the “activity change, negative = inhibition” value is -12.7% (inactive).

For the compound `C=CS(=O)(=O)c1c2cc(OC)ccc2nc2ccc(OC)cc12`, the Potency is 28.2 µM (active).

Turning to `CC(C)Cn1c(/C=N/Nc2nc3ccccc3[nH]2)nc2ccccc21`, the Potency is 8.91 µM (active).

Turning to `COC(=O)c1ccc(/C=C2/SC(=S)N(CCCC(=O)Nc3ccccn3)C2=O)cc1`, the Potency was 14.1 µM (active).

As to `COc1cccc(/C=N/NC(=O)c2ccc(-c3ccccc3)cc2)c1O`, the Potency is 2 µM (active).

With `Cn1c(CCc2nc3ccccc3[nH]2)nnc1SCC#N`, the “activity change, negative = inhibition” value was -2.57% [at 57.5 µM] (inactive).

For `Cc1ccc(N/C(N)=N/c2nc(C)cc(N3CCCCC3)n2)c(C)c1`, the Potency is 3.98 µM (active).

For `Cc1c(C(=O)NCc2ccc(Cl)c(Cl)c2)sc(=O)n1Cc1ccc(S(C)(=O)=O)cc1`, the “activity change, negative = inhibition” value was -22.8% (inactive).

Turning to `O=C(N/N=C/c1ccccc1O)C1CC(=O)N(c2ccc(F)cc2)C1` (stereo unspecified), the Potency is 3.55 µM (active).

In the case of `CC(C)(C)c1ccc(OCCCC(=O)NNC(=O)c2ccccc2O)cc1`, the Potency is 25.1 µM (active).

In the case of `CC(=O)N1c2ccc(S(=O)(=O)N3CCC(C(=O)Nc4cccc(C(F)(F)F)c4)CC3)cc2CC1C` (stereo unspecified), the Potency was 14.1 µM (active).

Take `FC(F)(F)c1nc(-c2cccs2)ncc1-c1nnnn1-c1ccc(Cl)cc1`: the Potency is 20 µM (active).

Consider `Cc1cc(Cl)ccc1-c1cc2nc(NCCCN(C)C)n(C)c(=O)c2s1`, for which the “activity change, negative = inhibition” value was -5.65% (inactive).

Regarding `COc1ccc(OC)c(C(=O)/C=C/c2ccccc2C(F)(F)F)c1`, the Potency was 3.16 µM (active).

Take `C=CCN(C(=O)CSc1nc2c(sc3ccccc32)c(=O)n1CCN(CC)CC)c1ccccc1`: the Potency is 28.2 µM (active).

With `COc1cc(C(=O)OC(C)C(=O)N2CCc3ccccc3C2)ccc1OCC(=O)N1CCOCC1` (stereo unspecified), the “activity change, negative = inhibition” value was 4.56% (inactive).

On to `CN(CC(=O)Nc1ccc(Cl)c(C(F)(F)F)c1)C(=O)c1cccnc1Sc1ccccc1`, for which the “activity change, negative = inhibition” value is -17.8% [at 57.5 µM] (inactive).

Turning to `CC1(C)Cc2c(c(N3CCOCC3)nc3sc4c(NN)ncnc4c23)CS1`, the Potency is 8.91 µM (active).

As for `C=CCc1cccc(/C=N/NC(=O)CCC(=O)Nc2ccc(C)cc2)c1O`, the Potency was 3.55 µM (active).

For the compound `CCCC1CCC(c2ccc(C(=O)NN)cc2)CC1` (stereo unspecified), the Potency is 2.82 µM (active).

For `C/C(=N\NC(=O)CCCNc1ccc(C)cc1)c1ccccn1`, the Potency was 14.1 µM (active).

Take `CCC(C)N1C(=O)S/C(=C/c2ccc(Sc3nc4ccccc4[nH]3)o2)C1=O` (stereo unspecified): the Potency was 11.2 µM (active).

As for `C/C(=N\NC(=O)c1cc(-c2cccnc2)nc2ccccc12)c1ccc(O)cc1O`, the Potency is 2.51 µM (active).

Take `COc1ccccc1C(CCNCc1ccccc1)c1ccc(OC(C)C)cc1` (stereo unspecified): the Potency is 3.98 µM (active).

In the case of `NC(c1ccccc1)c1csc(NC(=O)Nc2ccccc2Oc2ccccc2)n1` (stereo unspecified), the Potency was 3.16 µM (active).

As to `NC(=O)c1c(NC(=O)c2ccc(S(=O)(=O)N3CCOCC3)cc2)sc2c1CCCCC2`, the “activity change, negative = inhibition” value was -23.6% (inactive).
